WRN inhibitor = qHTS for Inhibitors of WRN Helicase. Potency, µM (doses to about 114 µM), without a hit: at the highest dose activity change, negative = inhibition, hits mostly inhibitors. 360,000 compounds, 0.46% hits. WRN helicase unwinding, fluorescent forked duplex, kinetic. AID 651768, 2012; note: % is set by controls: 0 for no effect and ±100 for the full control effect; nearly all actives have a fitted effect of over 55% in size
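Fluorescence dequenching readout, ex 525 nm/em 598 nm, kinetic mode: forked duplex DNA (100 nM final) with adjacent fluorophore and quencher unwound by WRN (20 nM final) with 2 mM ATP. Compound preincubation 15 min, room temperature.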
POLB inh = qHTS Assay for Inhibitors of DNA Polymerase Beta. 340,000 compounds, 1.3% hits. P06746. Potency, µM (titrated, usually from 114 µM), for the others: at the top dose activity change, negative = inhibition, actives largely listed as inhibitors. Pol beta primer extension/strand displacement, fluorescence kinetic; note: % is set by controls: 0 for no effect and ±100 for the full control effect
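Curves were derived by four-parameter Hill fits of normalized qHTS data. The kinetic fluorescent primer-extension read was taken at 0 and 10 min after 50 nM substrate, following a 15 min room-temperature preincubation of 10 nM enzyme with compounds.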
FEN1 inhibitor = qHTS Assay for the Inhibitors of Human Flap endonuclease 1 (FEN1) | P39748 | Potency, µM (highest dose often 114 µM), for the others: at the top dose activity change, negative = inhibition, actives largely listed as inhibitors | 390,000 compounds, 0.35% hits | AID 588795, 2011 | Recombinant FEN1 flap cleavage, fluorescence, 15 min; note: % is set by controls: 0 for no effect and ±100 for the full control effect; nearly all actives have a fitted effect of over 65% in size
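Compounds are tested as a concentration series against 10 nM FEN1; after a 15 min room-temperature preincubation, 50 nM substrate starts cleavage, with plate reads at 0 and 15 min. Normalized responses are fitted by a Hill equation.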
Pol kappa inh = qHTS for Inhibitors of Polymerase Kappa. Potency, µM (titrated, usually from 107 µM), without a hit: top-dose activity, negative = inhibition, actives largely listed as inhibitors. purified Pol kappa, fluorescent DNA synthesis assay, 10 min. 400,000 compounds, 0.53% hits; note: % is set by controls: 0 for no effect and ±100 for the full control effect
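10 nM Pol kappa was preincubated with compounds for 15 min at room temperature. Reaction started with 50 nM (final) substrate. Fluorescence read kinetically at 0 and 10 min.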
POLH inh = qHTS for Inhibitors of Polymerase Eta | Potency, µM (titrated, usually from 114 µM), inactives show top-dose activity change, negative = inhibition, usual class: inhibitors | recombinant Pol eta, fluorescent DNA replication assay | DNA polymerase eta (Homo sapiens), Q9Y253 | 390,000 compounds, 1.2% hits; note: % is set by controls: 0 for no effect and ±100 for the full control effect
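Fluorescent replication assay: 50 nM final substrate added after a 15 min room-temperature compound preincubation with 10 nM enzyme. Signal taken at 0 min and again at 10 min.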
Pol iota inh = qHTS for Inhibitors of Polymerase Iota | AID 588590, 2011 | Pol iota fluorescent replication assay, 10 min | 390,000 compounds, 1% hits | Potency, µM (series often up to 115 µM), for inactives: at the highest dose activity, negative = inhibition, hits mostly inhibitors | DNA polymerase iota (Homo sapiens), Q9UNA4
Target sequence (Q9UNA4 whole entry, looked up): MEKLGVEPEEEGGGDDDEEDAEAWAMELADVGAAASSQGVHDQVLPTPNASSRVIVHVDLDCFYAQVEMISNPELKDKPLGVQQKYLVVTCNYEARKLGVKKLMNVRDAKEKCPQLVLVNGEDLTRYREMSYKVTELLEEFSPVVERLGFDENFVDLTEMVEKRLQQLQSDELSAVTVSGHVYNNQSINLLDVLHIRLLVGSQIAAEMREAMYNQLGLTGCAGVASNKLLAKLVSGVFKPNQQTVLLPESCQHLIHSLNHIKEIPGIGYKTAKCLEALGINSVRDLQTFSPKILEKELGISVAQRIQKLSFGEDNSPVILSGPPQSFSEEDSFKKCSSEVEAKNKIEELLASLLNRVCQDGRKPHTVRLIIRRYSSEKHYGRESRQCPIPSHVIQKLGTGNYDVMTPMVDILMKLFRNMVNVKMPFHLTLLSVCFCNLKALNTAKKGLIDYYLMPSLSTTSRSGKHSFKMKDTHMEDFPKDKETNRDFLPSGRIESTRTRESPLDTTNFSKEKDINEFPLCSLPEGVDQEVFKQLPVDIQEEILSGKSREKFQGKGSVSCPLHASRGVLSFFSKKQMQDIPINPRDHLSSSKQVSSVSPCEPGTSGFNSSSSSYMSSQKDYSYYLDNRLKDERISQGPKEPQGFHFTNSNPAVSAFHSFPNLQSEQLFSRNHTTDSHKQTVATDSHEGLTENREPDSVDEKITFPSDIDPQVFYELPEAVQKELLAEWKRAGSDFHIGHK
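Fluorescent replication assay read twice, at 0 min and 10 min after adding 50 nM (final) substrate. Enzyme (10 nM) and compounds were first incubated 15 min at room temperature; enzyme-free buffer wells were negative controls.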
* hit, by the source's call; ? = inconclusive; · = no result given; [ ] = another dose, or the depositor's remark. This is a sample that favours compounds with a hit; in the whole collection about 2.4% have one here. Calls come from the whole dose curve; as a rule, active = well fitted curve in the direction sought with a large enough effect; inconclusive = small, poorly fitted or top-dose-only effect, or another doubt; inactive = no such curve, though single readings can be large; an effect the other way counts as inactive or inconclusive. Potency is the fitted concentration of half-maximal effect.

SMILES	WRN inhibitor	POLB inh	FEN1 inhibitor	Pol kappa inh	POLH inh	Pol iota inh
CN(C)c1cc(F)c(C=O)cc1F	·	·	-6%	-4%	·	29%
Cc1ccc(NC(=O)Cn2cc(C(=O)c3ccco3)c3ccccc32)cc1	·	11µM*	18%	-3%[60.1 µM]	-5%	79µM*
CC[C@H](C)[C@H](NC(=O)[C@@H]1CCCN1C(=O)[C@H](Cc1cnc[nH]1)NC(=O)[C@@H](NC(=O)[C@H](Cc1ccc(O)cc1)NC(=O)[C@@H](NC(=O)[C@H](CCCN=C(N)N)NC(=O)CNC)C(C)C)[C@@H](C)CC)C(=O)O	·	·	·	9%[60.1 µM]	·	·
COC(=O)/C=C1/SC(=Nc2ccc(Cl)c(Cl)c2)NC1=O	-10%[11.6 µM]	24%	12%	-10%	79µM*	-26%
CC(=O)Nc1ccc(OCC(O)CN2CCN(c3cc(Cl)ccc3C)CC2)cc1 (configuration not stated)	-9%	6%	-6%	0%	-10%	7%
CC/C=C1/N=C2C(=O)N(C)C(=O)N=C2N(C)N1	·	·	-11%	-9%	·	-19%
O=C(Cn1cnc2sc(-c3ccccc3)cc2c1=O)NCc1ccccc1	-11%	?	0%	-7%	-10%	?
CC(CCC(C)C(C)(C)C)[C@@H]1CC[C@H]2C3C[C@H](OS(O)(=S)=S)[C@H]4C[C@H](OS(O)(=S)=S)[C@@H](OS(O)(=S)=S)C[C@]4(C)[C@H]3CC[C@]12C (some centres not stated) (tested in a mixture with another compound)	16µM*	·	5µM*	20µM*	3.5µM*	3.5µM*
Cc1ccc(NC(=O)Cn2cc(S(=O)(=O)N3CCN(c4ccccc4F)CC3)c3ccccc3c2=O)cc1F	·	1%	3%	-2%	-25%	9%
COc1ccc(CCNC(=O)CSc2nc3ccccc3nc2Cc2ccc(Cl)cc2)cc1OC	·	12%	14%	-8%[60.1 µM]	-10%	?
CC1=[N+](C)c2ccc3ccccc3c2C1(C)C	25µM*	1%	?	-21%	-12%	?
Cc1ccc(/C=C2\SC(=S)N(CC3CCCO3)C2=O)o1 (configuration not stated)	-1%[11.6 µM]	20µM*	-20%	?	?	?
Cc1cc(C)cc(OCC(=O)NC(Cc2c[nH]c3ccccc23)C(=O)O)c1 (configuration not stated)	·	29%	-16%	-3%	·	-8%
COc1ccc(-n2c(CC3C(=O)N(C)c4ccc(C)cc43)nc3ccccc3c2=O)cc1 (configuration not stated)	·	4%	10%	2%	·	6%
S=c1ncc2n[nH]nc2[nH]1	·	·	?	0%	·	-21%
Cc1ccc(S(=O)(=O)c2c(N)n(/N=C/c3ccco3)c3nc4ccccc4nc23)cc1	-7%	14%	-16%	-7%	-13%	-6%
N#Cc1nc(-c2ccc(OCc3ccccc3Cl)cc2)oc1N1CCC(C(N)=O)CC1	·	·	-3%	-10%	·	32%
CCN(CC)C(=O)COc1ccc(N(C)S(=O)(=O)c2ccc(NC(C)=O)cc2)cc1	3%	15%	-10%	-4%	34%	14%
COc1ccccc1-c1ccc2ncnc(N3CCNCC3)c2c1	·	·	·	4%[60.1 µM]	·	·
COC1=C(Nc2ccc(O)cc2)C(=O)c2ccccc2C1=O	-16%	?	-22%	-17%	-11%	25µM*
CCCCCCCCCC(=O)O	4%	·	-9%	11%	-8%	19%
N#Cc1c(-c2ccco2)nc(SCC(=O)Nc2cccc(Cl)c2)[nH]c1=O	?	56µM*	-4%	-16%	?	?
C/C=C(\C)C(=O)NCCN1C2=NC[C@@H](Cc3ccccc3)N2C[C@@H]1Cc1ccc(OC)cc1	-6%	·	2%	-3%	-11%	8%
O=C(N/N=C/c1ccc(Cl)c([N+](=O)[O-])c1)c1ccc2nc[nH]c2c1	-26%	40µM*	?	-15%	?	-3%
CC(Cc1ccc(O)c(O)c1)(NN)C(=O)O (configuration not stated)	·	·	·	-2%[60.1 µM]	·	·
SMILES	WRN inhibitor	POLB inh	FEN1 inhibitor	Pol kappa inh	POLH inh	Pol iota inh
CCOC(=O)c1c(-c2ccc(C)cc2)csc1NC(=O)/C(C#N)=C/c1ccc(O)c(OC)c1	-35%	5%	?	-32%	28µM*	?
COc1ccc(/C=N/NC(=O)c2ccc(Cl)cc2)cc1Cn1cc(Cl)cn1	-24%	20µM*	-19%	?	-20%	79µM*
CCC(=O)Nc1cccc(NC(C)=O)c1	·	22µM*	·	·	·	·
O=C(COC(=O)c1ccccc1)NCc1ccco1	-7%[11.6 µM]	25µM*	-11%	?	13µM*	28µM*
CCN(CC)S(=O)(=O)c1ccc(N=Nc2c(C)[nH]n(C(N)=S)c2=O)cc1	0%	40µM*	2%	-3%	7%	24%
COc1cc(OC)c(NC(=O)C(c2ccccc2)N2Cc3ccccc3C2=O)cc1Cl (configuration not stated)	·	6%	-2%	-10%	-9%	6%
Cc1ccc(/C=c2/sc3nnc(-c4ccccc4Cl)n3c2=O)o1	?	40µM*	-9%	-29%	14µM*	?
N#Cc1c(NC(=S)NC(=O)Cc2cccs2)sc2c1CCCCC2	-12%	45µM*	-18%	?	-6%	-14%
Cc1cc(C)n(/N=C/c2ccco2)c(=O)c1C#N	-3%	40µM*	-2%	-13%	-16%	?
O=C(Nc1cccc(C(F)(F)F)c1)c1ccc2nc(-c3ccco3)c(-c3ccco3)nc2c1	25µM*	10µM*	?	45µM*	8.9µM*	16µM*

Bioassay records from PubChem.
